We go through four compounds from PubChem BioAssay.

Active and inactive are the calls of the source.

A short description of assay [1]: optical density shifts of acrAB sulA E. coli – strain DRC41, OD650, 48 h, E. coli filamentation inducer project, primary screen (AID 1152).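 Note: E. coli MC1000 strain DRC41 lacking acrAB efflux pump and sulA.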 The settings on record: higher = more signal, called active from +8 up or from −8 down.
Assay [2] in a line: probe aLefty1 binding on compound microarray – biochemical, small-molecule microarray, 635/667 nm fluorescence, primary screen (AID 1153).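 Note: score merges spot fluorescence with signal-to-noise ratio from the scanned slide images.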 The settings on record: higher = more signal.
Assay [3] is described as follows: plasmodial surface anion channel blockers, osmotic lysis – cell-based, P. falciparum Indochina, OD700, 1 h, primary screen (AID 1154). The settings on record: P. falciparum Indochina infected RBC osmotic lysis, higher = more signal, called active from +8 up or from −8 down.
Assay [4] can be described thus: plasmodial surface anion channel blockers, osmotic lysis – cell-based, P. falciparum Indochina, OD700, 2 h, primary screen (AID 1155).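 Note: lysis reports solute entry through the parasite surface anion channel PSAC.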 The settings on record: P. falciparum Indochina infected erythrocytes, higher = more signal, called active from +8 up or from −8 down.
Assay [5] can be described thus: changes in parasitized red cell lysis, either direction – P. falciparum Indochina, OD700, 3 h, PSAC antagonist project, primary screen (AID 1156). The settings on record: P. falciparum-infected erythrocytes, osmotic lysis, higher = more signal, called active from +8 up or from −8 down.
Assay [6] is described as follows: plasmodial surface anion channel blockers, osmotic lysis – cell-based, P. falciparum Indochina, OD700, 18 h, primary screen (AID 1157). The settings on record: P. falciparum Indochina infected erythrocytes, osmotic lysis OD700, 18 h; higher = more signal, called active from +8 up or from −8 down.
Assay [7] in a line: S6 kinase pathway phospho-S6 level changes – cell-based, A549, cytoblot, luminescence, serum-stimulated, primary screen (AID 1158).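 Note: serum-stimulated A549 lung adenocarcinoma cells; signal is phosphorylated S6 detected by cytoblot immunostaining with HRP secondary.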 The settings on record: 5 h, higher = more signal.
The target of assay [8] is NADPH oxidase 2 (Homo sapiens) (UniProt P04839). As to the kind of experiment: compounds shifting NOX2 Amplex Red fluorescence – cell-based, HEK293-NOX2, PMA-stimulated, NOX inhibitor project, primary screen (AID 1159). Note: test concentration not given here. The settings on record: 45 min, higher = more signal, called active from +8 up or from −8 down.
Chain of NADPH oxidase 2 (Homo sapiens) (P04839 whole entry, looked up): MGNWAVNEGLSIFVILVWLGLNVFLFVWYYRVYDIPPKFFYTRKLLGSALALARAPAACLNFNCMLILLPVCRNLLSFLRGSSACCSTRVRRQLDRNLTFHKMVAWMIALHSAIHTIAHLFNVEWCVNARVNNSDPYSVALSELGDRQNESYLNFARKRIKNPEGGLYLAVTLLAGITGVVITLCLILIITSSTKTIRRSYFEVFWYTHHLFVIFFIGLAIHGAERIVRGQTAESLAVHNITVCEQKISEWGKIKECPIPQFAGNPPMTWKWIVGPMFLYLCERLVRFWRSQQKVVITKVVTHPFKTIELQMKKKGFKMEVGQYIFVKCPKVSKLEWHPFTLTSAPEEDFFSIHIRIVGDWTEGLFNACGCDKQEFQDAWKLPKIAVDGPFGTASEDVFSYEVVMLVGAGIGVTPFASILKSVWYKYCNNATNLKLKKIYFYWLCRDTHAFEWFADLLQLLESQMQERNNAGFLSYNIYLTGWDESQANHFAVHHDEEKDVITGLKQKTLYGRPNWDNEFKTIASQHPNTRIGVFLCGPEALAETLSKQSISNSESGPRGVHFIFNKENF
For assay [9], the target named is NADPH oxidase 4 (Homo sapiens) (UniProt Q9NPH5). The assay is described as follows: compounds shifting NOX4 Amplex Red fluorescence – cell-based, HEK293-NOX4, tetracycline-induced, NOX inhibitor project, primary screen (AID 1160). The settings on record: HEK293-NOX4, Amplex Red H2O2 fluorescence, 45 min; higher = more signal, called active from +8 up or from −8 down.
Chain of NADPH oxidase 4 (Homo sapiens) (Q9NPH5 whole entry, looked up): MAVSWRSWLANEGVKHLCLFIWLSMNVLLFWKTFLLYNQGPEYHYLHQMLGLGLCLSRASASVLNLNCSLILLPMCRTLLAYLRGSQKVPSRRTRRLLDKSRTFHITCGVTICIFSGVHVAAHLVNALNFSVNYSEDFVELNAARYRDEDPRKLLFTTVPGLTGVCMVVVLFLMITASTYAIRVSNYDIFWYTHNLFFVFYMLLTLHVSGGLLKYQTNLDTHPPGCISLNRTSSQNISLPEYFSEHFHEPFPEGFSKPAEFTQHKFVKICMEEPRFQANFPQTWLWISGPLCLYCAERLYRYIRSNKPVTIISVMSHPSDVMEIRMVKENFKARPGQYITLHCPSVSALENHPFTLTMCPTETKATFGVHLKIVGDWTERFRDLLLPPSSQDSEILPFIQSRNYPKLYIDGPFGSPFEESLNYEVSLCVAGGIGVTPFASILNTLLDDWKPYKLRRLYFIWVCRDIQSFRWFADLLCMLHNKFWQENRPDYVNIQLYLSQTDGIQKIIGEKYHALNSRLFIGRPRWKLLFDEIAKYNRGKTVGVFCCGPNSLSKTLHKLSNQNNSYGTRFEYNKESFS

Assay [10] addresses NADPH oxidase 5 (Homo sapiens) (UniProt Q96PH1). The assay is described as follows: compounds shifting NOX5 Amplex Red fluorescence – cell-based, HEK293-NOX5, NOX inhibitor project, primary screen (AID 1161). The settings on record: HEK293-NOX5, ionomycin, 45 min, higher = more signal.
The nature of assay [11]: compound effects on lung adenocarcinoma cell viability – A549, calcein-AM fluorescence, 48 h, basal, profiling panel (AID 1162). Note: test concentration not given here. The settings on record: higher = more signal.
The nature of assay [12]: compound effects on differentiated 3T3-L1 adipocyte viability – cell-based, 3T3-L1 adipocytes, calcein-AM fluorescence, 48 h, basal, profiling panel (AID 1163). Note: test concentration not given here. The settings on record: 3T3-L1 adipocytes viability, higher = more signal.
Assay [13] in a line: compound effects on hepatocellular carcinoma cell viability – HepG2, calcein-AM fluorescence, 48 h, basal, profiling panel (AID 1164). Note: test concentration not given here. The settings on record: higher = more signal.
A short description of assay [14]: compound effects on multiple myeloma cell viability – MM1S, calcein-AM fluorescence, 48 h, basal, profiling panel (AID 1165).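 Note: viability of MM1S multiple myeloma cells under basal unstimulated conditions; test concentration not given here.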 The settings on record: higher = more signal.
A short description of assay [15]: calcein-AM signal in unstimulated myeloma cells – cell-based, calcein-AM fluorescence, 48 h, PK04 Diversity Set, profiling panel (AID 1166).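 Note: cells grown under basal conditions without added stimulus; test concentration not given here.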 The settings on record: RPMI8226 myeloma viability, higher = more signal.
Assay [16] is described as follows: JC-1 mitochondrial signal, unstimulated HepG2 cells – cell-based, JC-1 fluorescence, 24 h, 100 nL compound, profiling panel (AID 1167). Note: test concentration not given here. The settings on record: HepG2 mitochondrial potential, higher = more signal.
Assay [17] is described as follows: JC-1 mitochondrial signal, unstimulated adipocytes – cell-based, JC-1 fluorescence, 3T3-L1 adipocytes, 24 h, 100 nL compound, profiling panel (AID 1168). Note: test concentration not given here. The settings on record: JC-1 mitochondrial fluorescence, higher = more signal, called active from +8 up or from −8 down.
A short description of assay [18]: JC-1 mitochondrial signal, unstimulated myeloma cells – cell-based, JC-1 fluorescence, RPMI8226, 24 h, 100 nL compound, profiling panel (AID 1169). Note: test concentration not given here. The settings on record: JC-1 mitochondrial potential fluorescence, higher = more signal.
Assay [19] is described as follows: JC-1 mitochondrial signal, unstimulated MM1S myeloma – cell-based, JC-1 fluorescence, 24 h, 100 nL compound, profiling panel (AID 1170). Note: test concentration not given here. The settings on record: MM1S mitochondrial potential, higher = more signal.
The nature of assay [20]: resazurin metabolic signal in A549 cells – cell-based, resazurin fluorescence, 24 h, PK04 Diversity Set, profiling panel (AID 1171). Note: test concentration not given here. The settings on record: A549 viability, higher = more signal, called active from +8 up or from −8 down. In general terms: The colour change of resazurin is a common sign of viable cells or microbes.

Chain of NADPH oxidase 5 (Homo sapiens) (Q96PH1 whole entry, looked up): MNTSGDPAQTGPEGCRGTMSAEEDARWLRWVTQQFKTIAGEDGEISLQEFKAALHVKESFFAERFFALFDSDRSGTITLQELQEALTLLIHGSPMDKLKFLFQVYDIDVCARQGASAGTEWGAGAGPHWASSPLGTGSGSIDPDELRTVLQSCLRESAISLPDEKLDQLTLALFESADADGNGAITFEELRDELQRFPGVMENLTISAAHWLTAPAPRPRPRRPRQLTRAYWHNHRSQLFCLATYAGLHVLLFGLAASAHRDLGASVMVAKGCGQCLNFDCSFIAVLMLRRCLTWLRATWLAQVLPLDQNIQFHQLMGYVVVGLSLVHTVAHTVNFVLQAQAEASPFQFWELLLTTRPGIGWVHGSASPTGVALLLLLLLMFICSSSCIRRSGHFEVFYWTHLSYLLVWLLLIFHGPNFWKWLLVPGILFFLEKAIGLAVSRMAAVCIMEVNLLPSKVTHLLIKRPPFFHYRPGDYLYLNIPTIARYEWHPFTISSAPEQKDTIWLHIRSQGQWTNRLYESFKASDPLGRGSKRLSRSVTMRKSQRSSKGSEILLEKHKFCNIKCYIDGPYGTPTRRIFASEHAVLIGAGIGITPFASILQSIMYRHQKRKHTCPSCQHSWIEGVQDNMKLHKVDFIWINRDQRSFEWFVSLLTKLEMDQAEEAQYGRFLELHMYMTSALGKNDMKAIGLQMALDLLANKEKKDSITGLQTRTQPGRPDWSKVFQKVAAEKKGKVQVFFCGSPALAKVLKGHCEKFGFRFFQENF

Regarding `COc1ccc(C(O)C2C=CC3C(=O)N(Cc4ccccc4)C(=O)C3N2n2cnnc2)c2ccccc12` (stereo not given), the z-score in assay [1] was -0.855 (inactive); in [3] it was 0.782 (inactive); in [4] it was -0.11 (inactive); in assay [5], 1.57 (inactive); in assay [6], -1.58 (inactive); in assay [7], 2.01. For the same compound, the z-score is -2.98 (inactive) in [8]; -0.674 (inactive) in assay [9]; -3.65 in assay [10]; 0.0609 in assay [11]; 0.936 in [12]; 0.0591 in [13]. Moreover, the z-score in assay [14] was 0.405; in [15] it was -1.34; in assay [16] it was -0.722; in assay [17], 0.895 (inactive); in assay [18] it was -0.992; in assay [19], -0.129. For the same compound, the z-score in [20] was -0.96 (inactive). In [2], the composite z-score is 0.425.
As to `COC(=O)[C@@]1(Cc2ccc(OC)cc2)[C@H]2c3cc(C(=O)N(C)C)n(Cc4nc5ccccc5[nH]4)c3C[C@H]2CN1C(=O)c1ccccc1`, the z-score in assay [1] was -2.02 (inactive); in assay [3], 2.03 (inactive); in assay [4] it was 0.724 (inactive); in assay [5] it was 0.482 (inactive); in assay [6], 1.25 (inactive); in assay [7], 0.123. Further, the z-score in assay [8] is 0.576 (inactive); in assay [9], 1.85 (inactive); in assay [10] it was 2.4; in [11] it was -2.46; in assay [12] it was -0.529; in assay [13], -1.79. Moreover, the z-score is -1.37 in assay [14]; -3.86 in assay [15]; 2.13 in assay [16]; -1.24 (inactive) in assay [17]; -0.737 in assay [18]; -1.49 in [19]. Also, in assay [20], the z-score is -0.88 (inactive). For the same compound, the composite z-score in assay [2] amounted to 0.905.
Regarding `C=C[C@H](COC(C)=O)NS(=O)(=O)c1ccc(Br)cc1`, the z-score in assay [1] was 0.348 (inactive); in [3], 0.174 (inactive); in [4], -0.191 (inactive); in assay [5], -0.3 (inactive); in assay [6] it was 0.252 (inactive); in assay [7], 0.16. Further, the z-score in assay [8] was 1.96 (inactive); in assay [9], -0.0653 (inactive); in assay [10] it was 0.0573; in [11], 0.0955; in assay [12], -0.569; in assay [13], 1.05. The z-score was 0.661 in [14]; 0.402 in assay [15]; 0.549 in assay [16]; 0.0685 (inactive) in assay [17]; -0.616 in [18]; 0.651 in assay [19]. Further, in assay [20], the z-score was -0.201 (inactive). This compound also returned a composite z-score in [2] of 0.0056.
With `O=C1O[C@@H](c2ccccc2)[C@@H](c2ccccc2)N2[C@@H](c3ccc(O)cc3)[C@]3(C(=O)Nc4ccc(C#CCCO)cc43)[C@@H](C(=O)Nc3nc4ccccc4s3)[C@H]12`, the z-score in assay [1] is 0.341 (inactive); in assay [3], 1.35 (inactive); in assay [4], 1.19 (inactive); in assay [5], -0.743 (inactive); in assay [6] it was 1.63 (inactive); in [7], -0.435. Also, the z-score in assay [8] was 1.1 (inactive); in assay [9], 0.604 (inactive); in assay [10], -0.073; in assay [11] it was 1.06; in assay [12] it was 0.225; in assay [13], 0.609. In addition, the z-score in assay [14] is -2.66; in assay [15] it was -2.65; in assay [16], -3.79; in [17], -1.3 (inactive); in [18], -0.503; in assay [19] it was -1.03. Besides, in assay [20], the z-score is 0.621 (inactive). In [2], the composite z-score amounted to 0.139.
